Compound activity from PubChem.
Avidin bead fluor: compound fluoresces at 488/530 nm on avidin beads. actives 0.38% (n = 220,000). compound fluorescence 488/530 nm, flow cytometry; stronger effect = higher value. fluorescence (KMESF) at 10 µM; in the data active = fluorescence above about 47
GSH bead fluor: compound fluoresces at 488/530 nm on GSH beads. GSH beads flow cytometry, compound fluorescence 488/530 nm; stronger effect = higher value. fluorescence (KMESF) at 10 µM. actives 0.25% (n = 190,000); in the data active = fluorescence above about 89;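 also: glutathione beads carrying GST-tagged Bcl family fusion proteins plus one bare bead set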
RGS7-Gao: regulators of human RGS7-Galphao interaction. P09471. Multiplexed bead flow cytometry, RGS7-Galphao binding; actives lie on both sides. binding response (% of control), % at 10 µM. actives 0.35% (n = 220,000); in the data active = binding response below about 49% or above about 150%; inconclusive = no clear call, values can overlap the other calls; inactive = in between;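 also: fluorescent Galphao held in activated GDP-AlF4 state binding bead-coupled RGS7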
Target sequence (P09471 whole entry, looked up): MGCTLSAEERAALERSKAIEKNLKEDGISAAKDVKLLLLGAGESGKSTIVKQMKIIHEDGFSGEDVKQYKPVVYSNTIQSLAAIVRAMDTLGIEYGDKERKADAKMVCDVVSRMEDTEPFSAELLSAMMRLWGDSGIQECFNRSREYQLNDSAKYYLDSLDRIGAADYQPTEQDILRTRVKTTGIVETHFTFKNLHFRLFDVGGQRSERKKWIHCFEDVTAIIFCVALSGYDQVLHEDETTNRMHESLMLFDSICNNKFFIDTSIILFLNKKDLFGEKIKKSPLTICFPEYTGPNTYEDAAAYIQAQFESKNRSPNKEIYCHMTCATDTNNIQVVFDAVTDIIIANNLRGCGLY
RGS16-Gao: regulators of human RGS16-Galphao interaction. AID 1441. binding response (% of control), % at 10 µM. O15492+P09471. bead-based flow cytometry RGS16-Galphao binding, fluorescence; actives lie on both sides. actives 0.38% (n = 220,000);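 also: Galphao activated by GDP with aluminum fluoride before binding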
Target sequence (O15492 whole entry, looked up): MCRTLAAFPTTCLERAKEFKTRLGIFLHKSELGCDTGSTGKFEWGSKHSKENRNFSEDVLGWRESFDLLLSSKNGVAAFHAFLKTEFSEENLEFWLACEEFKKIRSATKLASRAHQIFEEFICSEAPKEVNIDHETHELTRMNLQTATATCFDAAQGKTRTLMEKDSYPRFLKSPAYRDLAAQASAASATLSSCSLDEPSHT
Target sequence (P09471 whole entry, looked up): as the sequence (P09471 whole entry, looked up) above
RGS8-Gao: modulates binding of RGS8 to human Galphao; actives 0.34% (n = 220,000); multiplexed bead flow cytometry; actives lie on both sides; response (percent of control binding), % at 10 µM; in the data active = response below about 60% or above about 140%; inactive = in between;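 also: Galphao activated as the GDP aluminium fluoride complex binding bead-coupled RGS8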
RGS4-Gao reg: modulates binding of RGS4 to human Galphao | AID 1415 | binding response (% of control), % at 10 µM | Multiplexed bead flow cytometry; actives lie on both sides | actives 0.33% (n = 220,000) | P09471; in the data active = binding response below about 49% or above about 150%; inactive = in between;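 also: fluorescent Galphao activated with aluminum fluoride binding bead-coupled RGS4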
RGS-Gao: regulators of human RGS4-Galphao interaction. shares compounds with RGS16-Gao. multiplexed bead flow cytometry, RGS–Galpha-o binding. RGS4–Galpha-o binding response, % at 10 µM. actives 99% (n = 1,600);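 also: fluorescently labeled Galpha-o bound to GDP with aluminium fluoride binding biotinylated RGS beads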
Biotin-avidin: counter-screen: compounds disrupting biotin binding to avidin beads; shares compounds with RGS16-Gao; streptavidin beads, fluorescein-biotin binding, flow cytometry; inhibition, % at 10 µM; 1,700 tested, under 10 active; AID 1783;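 active = inhibition above 50%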;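 also: median green fluorescence of gated singlet beads compared with DMSO control wells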
RGS8-Gao confirm: RGS8-Galphao interaction regulation, single point confirmation; shares compounds with RGS16-Gao; bead-based flow cytometry RGS8-Galphao binding, fluorescence; actives lie on both sides; binding response (% of control), % at 10 µM; actives 3% (n = 1,700); AID 1836; in the data active = binding response below about 72% or above about 130%; inactive = in between;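 also: Galphao activated as GDP AlF4 complex before binding bead RGS8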
RGS7-Gao confirm: confirmation of regulators of human RGS7-Galphao interaction; bead-based flow cytometry RGS7-Galphao binding; actives lie on both sides; shares compounds with RGS16-Gao; actives 7.8% (n = 1,700); response (percent of control binding), % at 10 µM; in the data active = response below about 75% or above about 130%; inactive = in between;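 also: fluorescent Galphao activated with GDP and aluminum fluoride binding bead-coupled RGS7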
RGS16-Gao single: RGS16-Galphao interaction regulation, single point confirmation; shares compounds with RGS16-Gao; bead-based flow cytometry, RGS16-Galphao binding; actives lie on both sides; response (% of control binding), % at 10 µM; actives 4% (n = 1,700); AID 1838; in the data active = response below about 74% or above about 130%; inactive = in between;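 also: Galphao activated as the GDP aluminium fluoride complex binding bead-coupled RGS16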
RGS4-Gao confirm: RGS4-Galphao interaction regulation, single point confirmation. binding response (% of control), % at 10 µM. shares compounds with RGS16-Gao. RGS4-Galphao binding, multiplexed bead flow cytometry; actives lie on both sides. actives 4% (n = 1,700). AID 1840; in the data active = binding response below about 74% or above about 130%; inactive = in between
RGS19-Gao single: RGS19-Galphao interaction regulation, single point confirmation; actives 5% (n = 1,700); bead-based flow cytometry RGS19-Galphao binding; actives lie on both sides; shares compounds with RGS16-Gao; AID 1841; response (percent of control binding), % at 10 µM; in the data active = response below about 50% or above about 160%; inactive = in between
Of the large screens only hits and unclear results are named; the others gave an inactive call (follow-up assays come after a bar, where shown); [ ] = another dose, or the depositor's remark. Most compounds without a hit are left out; they make up all but 1.2% or so of the library. Unless noted, no rule for the calls is given here.

O=C(CN1C(=O)COc2ccccc21)N(CCCN1CCOCC1)CC1CC=CCC1 (stereo unspecified)	none (no result: Avidin bead fluor, RGS7-Gao, RGS16-Gao, RGS8-Gao, RGS4-Gao reg) | Biotin-avidin inactive | RGS8-Gao confirm inactive | RGS7-Gao confirm inactive | RGS16-Gao single inactive | RGS4-Gao confirm inactive | RGS19-Gao single inactive
Cc1ccc(OCc2nnc(SCC(=O)Nc3ccc4c(c3)OCO4)n2C)cc1	none
CC(C)CC1C2C(=O)N(c3ccccc3)C(=O)C2ON1c1ccccc1 (stereo unspecified)	RGS7-Gao inconclusive (no result: GSH bead fluor)
CCOC(=O)N1CCN(C(=O)COc2cccc3c2CCN(Cc2ccccc2F)C3=O)CC1	none
CCOc1ccc(N2C(=O)CN(CC(=O)OC)C2=S)cc1	none
Cc1ccc(C)c(NC(=O)c2ccccc2NS(=O)(=O)c2cc([N+](=O)[O-])ccc2C)c1	RGS16-Gao 188[activator] | RGS-Gao 104
Nc1c(C(=O)NCC2CCCO2)sc2nc3c(c(-c4ccco4)c12)CC/C3=C\c1ccco1 (stereo unspecified)	RGS7-Gao 43.9 | RGS-Gao 72.6 | Biotin-avidin inactive | RGS8-Gao confirm 69.8 | RGS7-Gao confirm 52.0 | RGS16-Gao single 69.6 | RGS4-Gao confirm inactive | RGS19-Gao single 24.5
COc1ccccc1/C=c1\sc2nc(-c3ccco3)nn2c1=O	none (no result: Avidin bead fluor, RGS7-Gao, RGS16-Gao, RGS8-Gao, RGS4-Gao reg) | Biotin-avidin inactive | RGS8-Gao confirm inactive | RGS7-Gao confirm inactive | RGS16-Gao single inactive | RGS4-Gao confirm inactive | RGS19-Gao single inactive
CC(C)(C)c1ccc(S(=O)(=O)N2CCSC2)cc1	none
C=CCN1C(=O)C2(NC(=O)c3ccccc3N2)c2ccccc21 (stereo unspecified)	Avidin bead fluor 164, RGS7-Gao 270[activator] | RGS-Gao 123 | Biotin-avidin inactive | RGS8-Gao confirm inactive | RGS7-Gao confirm inactive | RGS16-Gao single inactive | RGS4-Gao confirm inactive | RGS19-Gao single inactive
Cn1c(CO)cnc1-c1ccccc1	RGS7-Gao inconclusive, RGS4-Gao reg 151.4[activator] (no result: GSH bead fluor) | Biotin-avidin inactive | RGS8-Gao confirm inactive | RGS7-Gao confirm inactive | RGS16-Gao single inactive | RGS4-Gao confirm inactive | RGS19-Gao single inactive
CCC1S/C(=N/N=C/c2ccco2)N(Cc2ccccc2)C1=O (stereo unspecified)	none (no result: Avidin bead fluor, GSH bead fluor, RGS7-Gao, RGS16-Gao, RGS8-Gao, RGS4-Gao reg) | Biotin-avidin inactive | RGS8-Gao confirm inactive | RGS7-Gao confirm inactive | RGS16-Gao single inactive | RGS4-Gao confirm inactive | RGS19-Gao single inactive
O=C(N/N=C/c1ccc(N2CCOCC2)o1)c1cccc([N+](=O)[O-])c1	RGS16-Gao 18 | RGS-Gao 87 | Biotin-avidin inactive | RGS8-Gao confirm inactive | RGS7-Gao confirm inactive | RGS16-Gao single inactive | RGS4-Gao confirm inactive | RGS19-Gao single inactive
C=CCNS(=O)(=O)c1cccc(C(C)=O)c1	none
Cc1ccc(-c2nnc(SCC(=O)N3CCCC3)o2)cc1C	none
CCN1/C(=C/C=C/C=C/c2sc3ccccc3[n+]2CC)Sc2ccccc21	RGS4-Gao reg 31 (no result: Avidin bead fluor) | Biotin-avidin inactive | RGS8-Gao confirm 63 | RGS7-Gao confirm inactive | RGS16-Gao single 58 | RGS4-Gao confirm -8.0
N#Cc1cc(C(=O)c2ccccc2O)cn(-c2nccs2)c1=O	RGS8-Gao 58.0 | RGS-Gao 57.0 | Biotin-avidin inactive | RGS8-Gao confirm inactive | RGS7-Gao confirm inactive | RGS16-Gao single inactive | RGS4-Gao confirm inactive | RGS19-Gao single inactive
Cc1ccc(-c2ccc(S(=O)(=O)NCC3CCCO3)cc2)cc1 (stereo unspecified)	none
CCOC(=O)C1CCCN(C(=O)/C=C/c2cc(OC)c(OC)c(OC)c2)C1 (stereo unspecified)	Avidin bead fluor 114, RGS7-Gao 170[activator] | RGS-Gao 103 | Biotin-avidin inactive | RGS8-Gao confirm inactive | RGS7-Gao confirm inactive | RGS16-Gao single inactive | RGS4-Gao confirm inactive | RGS19-Gao single inactive
COc1ccc(OC)c(NS(=O)(=O)c2ccc(Cl)nc2)c1	none
O=C(NCCc1ccncc1)Nc1cccc(Cl)c1	none
Nc1c(Cl)cc(Cl)cc1C(=O)OCC(=O)N1CCCC1	RGS7-Gao 9.7, RGS16-Gao 4.0, RGS8-Gao 13.6, RGS4-Gao reg 11.5 | Biotin-avidin inactive | RGS8-Gao confirm inactive | RGS7-Gao confirm inactive | RGS16-Gao single inactive | RGS4-Gao confirm inactive | RGS19-Gao single inactive
O=C(COC(=O)c1ccc2[nH]c3c(c2c1)CCCC3)Nc1ccccc1Cl	none
O=C(O)CSc1nc2ccccc2o1	none
NS(=O)(=O)c1ccc(NC(=O)COC(=O)COc2cccc(C(F)(F)F)c2)cc1	RGS7-Gao inconclusive (no result: GSH bead fluor)
COc1ccc(Cl)cc1N1C(=O)CC(N2CCc3ccccc32)C1=O (stereo unspecified)	GSH bead fluor 264
CC(C)(C)NC(=O)NC(=O)COC(=O)c1cccc(F)c1	none
CC(=O)N1c2ccccc2NC2=C(C(=O)CCC2)C1c1cccnc1 (stereo unspecified)	Avidin bead fluor 49
Cc1nn(-c2ccccc2)nc1CNC(=O)C1CCC1	RGS7-Gao inconclusive (no result: GSH bead fluor)
Cc1ccc(NC(=O)CSc2nc(C)c(Cc3ccccc3)c(=O)[nH]2)cc1	RGS7-Gao 21.6, RGS16-Gao 14.6, RGS8-Gao 17.4, RGS4-Gao reg 29.2 | Biotin-avidin inactive | RGS8-Gao confirm inactive | RGS7-Gao confirm inactive | RGS16-Gao single inactive | RGS4-Gao confirm inactive | RGS19-Gao single inactive
CCOC(=O)C1=NN(c2cccc(C)c2)C2(S1)SC(C(C)=O)=C(C)N2c1ccccc1 (stereo unspecified)	none (no result: Avidin bead fluor, RGS7-Gao, RGS16-Gao, RGS8-Gao, RGS4-Gao reg) | Biotin-avidin inactive | RGS8-Gao confirm inactive | RGS7-Gao confirm inactive | RGS16-Gao single inactive | RGS4-Gao confirm inactive | RGS19-Gao single inactive
CCN(CC)CCCNC(=O)C1c2ccccc2C(=O)N(CCOC)C1c1ccc(F)cc1 (stereo unspecified)	RGS7-Gao inconclusive
